The list is not random: actives were taken first. Their share in the collection is about 7.6%.
Cy5 interf NS3h – enhances or quenches Cy5 fluorescence in NS3h assay; Cy5-dT15 DNA with NS3h, fluorescence interference; actives lie on both sides; signal over control mean, under 1 quenches; fluorescence interference ratio at 100 µM; 6% of 16,000 active; AID 720488;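 active = compound fluorescence over control fluorescence at most 0.8, a quencher, or at least a set upper limit, an enhancer; inactive = ratio between 0.8 and the set upper limit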
HCV NS3h FP – hepatitis C NS3 helicase inhibition, primary screen. 1.6% of 16,000 active. inhibition, % at 100 µM. NS3h Cy5-dT15 DNA binding, fluorescence polarization;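 active = inhibition above the average over every tested compound plus 3 SD, cut at about 40% in these data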
* hit, by the source's call.

SMILES	Cy5 interf NS3h	HCV NS3h FP
Cc1cc(NC(=O)c2ccccc2I)ccc1-c1cc2ccccc2oc1=O	1	14
CCOC(=O)c1c(NC(=O)c2cncc(Br)c2)sc(C)c1C	0.97	17
CC(=O)Nc1ccccc1NC(=O)c1ccc(F)cc1	0.93	8
CS(=O)(=O)N(CC(=O)Nc1cccc(Br)c1)c1ccc(Cl)cc1	1	2
O=C1C(=C/C(Br)=C/c2ccccc2)SC(=S)N1Cc1ccccc1	1.1	8
N#Cc1cc([N+](=O)[O-])ccc1N=Cc1ccc(C#Cc2ccccc2)cc1	0.79*	10
Cc1ccc(S(=O)(=O)OCP(=O)(c2ccccc2)c2ccccc2)cc1	0.77*	9
COc1ccc(N(CC(=O)Nc2ccc3ccccc3c2)S(=O)(=O)c2ccc(C)cc2)c(OC)c1	1.1	10
O=C(Nc1cccc2nsnc12)c1ccccc1[N+](=O)[O-]	1.1	10
C=CCOc1c(I)cc(/C=C2/C(=O)NC(=O)N(c3ccc(OC)cc3)C2=O)cc1OC	1	8
O=C(O)c1cccc(-c2ccc(/C=C3\SC(=O)N(c4ccc(Cl)cc4)C3=O)o2)c1	0.76*	19
O=[N+]([O-])c1ccc(-c2noc(-c3ccccc3Br)n2)cc1	0.76*	-9
Cc1nnc(Nc2ccc3c(c2)ncn3C)c2ccccc12	1.2*	12
O=C(Nc1ccc(Br)cc1)NS(=O)(=O)c1ccccc1Cl	0.94	2
O=C1Nc2ccc(Br)cc2/C1=C/c1ccc2ccccc2n1	1	-6
O=C(Nc1cccc(Cl)c1)Nc1nnc(/C=C/c2ccccc2Cl)s1	1	-15
Nc1ccc[n+](CC(=O)c2ccccc2)c1	0.75*	-14
Cc1cccc(N2C(=O)/C(=C/c3ccc4c(c3)OCO4)SC2=S)c1C	0.77*	14
O=C(Nc1ccc(Cl)c(Cl)c1)Nc1nnc(-c2ccccc2Cl)s1	1.1	18
CC(=O)Nc1ccc(NC(=O)c2ccc(Cl)c(Cl)c2)cc1	1.2*	17
COc1ccc(/C=C2/SC(=S)N(CCCC(=O)OCCN(C)C)C2=O)cc1	0.8*	4
O=C(COc1ccccc1[N+](=O)[O-])Nc1ccc2oc(-c3cc(Br)ccc3Cl)nc2c1	1.2*	-18
O=C(Nc1ccc(F)c([N+](=O)[O-])c1)c1ccc2c(c1)OCCO2	0.87	22
N/N=C1\NC(=O)C(Cc2cccc([N+](=O)[O-])c2)S1 (configuration not stated)	1.1	10
CC(=O)CC(C)(C)Nc1ccccc1	0.74*	6
SMILES	Cy5 interf NS3h	HCV NS3h FP
CN(C1=NS(=O)(=O)c2cc([N+](=O)[O-])ccc21)c1ccccc1	0.89	-2
Cc1ccc(-c2nc3cc(Cl)ccc3o2)cc1NC(=O)c1ccc2c(c1)OCCO2	1.2	-4
CC(C)OC(=O)c1cnn2c(C(F)(F)F)cc(-c3ccc(F)cc3)nc12	0.94	10
COc1cc(/C=C2/C(=O)N(c3ccccc3)N=C2C)cc([N+](=O)[O-])c1O	0.93	4
O=C(CSc1ncc(-c2ccccc2)[nH]1)Nc1ccc(F)cc1	0.78*	-2
O=S(=O)(Nc1ccc(O)cc1)c1ccc(Br)cc1	1	1
O=C1NN=C2C3CCC4CC12CC1(C3)C(=O)NN=C41	0.74*	6
O=C(Nc1ccc2c(c1)C(=O)OC2)NC1CCCCC1	1.4*	21
Cc1nc2n(CC(=O)N3CCOCC3)c3ccccc3n2n1	1	7
COc1ccc(S(=O)(=O)N(CC(=O)Nc2ccc(C(C)=O)cc2)c2ccc(C)cc2)cc1OC	0.91	10
COc1ccccc1C(=O)Nc1ccc(-c2cc3ccccc3oc2=O)cc1	0.76*	-30
COCP(=O)(c1ccccc1)c1ccccc1	0.91	-9
COc1ccc(/C(N)=N\OC(=O)c2cccc([N+](=O)[O-])c2C)cc1OC	1	3
Cc1ccc(/C=C2/C=C(c3ccccc3)OC2=O)cc1	0.95	5
Cc1cccc(N2C(=O)c3cccc([N+](=O)[O-])c3C2=O)n1	0.97	2
CC1=C(C(=O)Nc2ccc(C)c(Cl)c2)C(c2ccc(F)cc2)NC(=O)N1 (configuration not stated)	0.86	-2
O=C(Nc1ccccc1)Nc1ncccn1	0.78*	12
Cc1nnc(SC(=O)Cn2c3ccccc3c3ccccc32)s1	1	7
CC(C)C(=O)Nc1ccc(N2CCOCC2)cc1	1	-2

Screening data: PubChem BioAssay, Milwaukee Institute for Drug Discovery
